Assay results as given in PubChem BioAssay (NCI).
About 79,000 compounds went through this panel and 15% of them were active in at least one assay; those are over-represented in the sample as a whole. Activity calls are given as the source filed them. Cut-off read from the data, not from the text of the source: active = growth inhibition above about 70%; inactive = the rest.

Key:
[1] = NCI Yeast Anticancer Drug Screen. Data for the rad52 strain (AID 147);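 note: 0% = growth of vehicle-treated control cultures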; details: S. cerevisiae rad52 mutant growth inhibition, stronger effect = higher value
Summary of the method: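 Here a repair-compromised yeast strain receives each compound; its growth is then quantified and normalised to vehicle-only controls.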

[2] = NCI Yeast Anticancer Drug Screen. Data for the wt1 strain (AID 149);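 note: 0% = growth of vehicle-treated wt1 cultures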; details: S. cerevisiae wt1 strain (SPY 50644) growth inhibition, stronger effect = higher value
Summary of the method: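 The wt1 strain was treated with compounds, and growth was compared with vehicle-treated cultures to give inhibition.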

[3] = NCI Yeast Anticancer Drug Screen. Data for the rad50EPP+ strain (AID 151);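 note: 0% = growth of vehicle-treated control cultures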; details: S. cerevisiae rad50 mutant strain, stronger effect = higher value
Summary of the method: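 Read-out is yeast growth inhibition relative to vehicle; cells used were the rad50EPP+ strain.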

[4] = NCI Yeast Anticancer Drug Screen. Data for the mgt1 strain (AID 153); details: S. cerevisiae mgt1 mutant growth inhibition, stronger effect = higher value
Summary of the method: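 Measured: inhibition of mgt1 yeast growth by compound, normalized to vehicle-treated cultures.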

[5] = NCI Yeast Anticancer Drug Screen. Data for the rad50 strain (AID 155);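 note: 0% = growth of vehicle-only cultures of the same strain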; details: S. cerevisiae rad50 strain growth inhibition, stronger effect = higher value
Summary of the method: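 Cells are treated with compound, grown, and their growth is then scored against vehicle-only cultures of the same repair-deficient yeast strain.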

[6] = NCI Yeast Anticancer Drug Screen. Data for the mec2-1 strain (AID 157); details: S. cerevisiae mec2-1 strain, stronger effect = higher value
Summary of the method: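 Using mec2-1 yeast: add compound, measure growth, express inhibition versus vehicle-treated cultures.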

[7] = NCI Yeast Anticancer Drug Screen. Data for the rad14 strain (AID 159);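 note: 0% = growth of vehicle-treated control cultures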; details: S. cerevisiae rad14 strain growth inhibition, stronger effect = higher value
Summary of the method: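 Readout: yeast growth inhibition, referenced to vehicle-only cultures. Strain bears a defined alteration in DNA damage repair.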

[8] = NCI Yeast Anticancer Drug Screen. Data for the sgs1 mgt1 strain (AID 161);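 note: 0% = growth of cultures given vehicle only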; details: S. cerevisiae sgs1 mgt1 strain, stronger effect = higher value
Summary of the method: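 Yeast cells carrying a defined DNA-repair defect were exposed to test compounds. Growth inhibition was measured relative to vehicle-treated controls.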

[9] = NCI Yeast Anticancer Drug Screen. Data for the cln2 rad14 strain (AID 165);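 note: 0% = growth equal to vehicle treated cultures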; details: S. cerevisiae cln2 rad14 strain, stronger effect = higher value
Summary of the method: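 Yeast strain cln2 rad14, bearing defects in cell cycle control and DNA repair, serves as the test system; values reflect growth inhibition compared with vehicle.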

[10] = NCI Yeast Anticancer Drug Screen. Data for the bub3 strain (AID 167); details: S. cerevisiae bub3 mutant strain, stronger effect = higher value
Summary of the method: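 Part of a panel of yeast mutants defective in DNA damage repair or cell cycle regulation. Each strain is grown with compound, and inhibition is calculated relative to solvent-treated cultures.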

[11] = NCI Yeast Anticancer Drug Screen. Data for the wt2 strain (AID 169);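 note: 0% = growth of vehicle-treated yeast cultures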; details: S. cerevisiae wt2 strain growth inhibition, stronger effect = higher value
Summary of the method: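 Treated yeast vs. vehicle-treated yeast: growth inhibition determined.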

[12] = NCI Yeast Anticancer Drug Screen. Data for the mlh1 strain (AID 171);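 note: 0% = growth of vehicle-treated control cultures of the same strain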; details: S. cerevisiae mlh1 strain growth inhibition, stronger effect = higher value
Summary of the method: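 A yeast strain with a defined genetic lesion serves as the test organism. Cultures receive compound or vehicle, and growth is measured.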

[13] = NCI Yeast Anticancer Drug Screen. Data for the sgs1 strain (AID 173);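 note: 0% = growth of vehicle-only control cultures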; details: S. cerevisiae sgs1 mutant, stronger effect = higher value
Summary of the method: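 A genetically defined yeast mutant is incubated with the test compound, and its growth is compared to that of the same strain given vehicle.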

[14] = NCI Yeast Anticancer Drug Screen. Data for the mlh1 rad18 strain (AID 175); details: S. cerevisiae mlh1 rad18 strain growth inhibition, stronger effect = higher value
Summary of the method: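 Steps: expose repair-defective yeast to compound; measure growth; express inhibition against vehicle-treated controls.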

[15] = NCI Yeast Anticancer Drug Screen. Data for the rad18 strain (AID 177); details: S. cerevisiae rad18 mutant growth inhibition, stronger effect = higher value
Summary of the method: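 Measured value is growth inhibition of a yeast strain bearing a DNA repair alteration, referenced to vehicle-treated cells.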

[16] = NCI Yeast Anticancer Drug Screen. Data for the CLN2oe strain (AID 163);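 note: 0% = growth of vehicle-only control cultures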; details: S. cerevisiae CLN2oe strain, stronger effect = higher value
Summary of the method: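 Whole-cell yeast growth assay. A strain engineered for altered cell-cycle control received compound, and inhibition relative to vehicle-treated cultures was recorded.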

[17] = at 5.0 µM (retest, dose inferred, filed as 0.5)
[18] = at 50.0 µM (retest, dose inferred, filed as 5.0)

Measured: growth inhibition

O=S(=O)(c1cc(Cl)ccc1O)c1cc(Cl)ccc1O
active: [1]; at 3.7 µM 91% | [1]; at 11.0 µM 99% | [1]; at 33.0 µM 99% | [1]; at 100.0 µM 99% | [2]; at 3.7 µM 89% | [2]; at 11.0 µM 99% | [2]; at 33.0 µM 99% | [2]; at 100.0 µM 99% | [4]; at 3.7 µM 92% | [4]; at 11.0 µM 99% | [4]; at 33.0 µM 99% | [4]; at 100.0 µM 99% | [5]; at 3.7 µM 91% | [5]; at 11.0 µM 98% | [5]; at 33.0 µM 97% | [5]; [18] 99% | [5]; at 50.0 µM 99.5% | [5]; at 100.0 µM 99% | [6]; at 3.7 µM 93% | [6]; at 11.0 µM 99% | [6]; at 33.0 µM 98% | [6]; [18] 100% | [6]; at 50.0 µM 99.7% | [6]; at 100.0 µM 100% | [7]; at 3.7 µM 96% | [7]; at 11.0 µM 99% | [7]; at 33.0 µM 99% | [7]; at 100.0 µM 100% | [8]; [17] 75% | [8]; [18] 100% | [8]; at 50.0 µM 99.5% | [9]; [18] 99% | [9]; at 50.0 µM 98.9% | [10]; at 3.7 µM 91% | [10]; at 11.0 µM 98% | [10]; at 33.0 µM 99% | [10]; [18] 99% | [10]; at 50.0 µM 99.4% | [10]; at 100.0 µM 99% | [11]; at 3.7 µM 85% | [11]; at 11.0 µM 97% | [11]; at 33.0 µM 99% | [11]; at 100.0 µM 100% | [12]; at 3.7 µM 85% | [12]; at 11.0 µM 99% | [12]; at 33.0 µM 99% | [12]; at 100.0 µM 99% | [13]; at 3.7 µM 91% | [13]; at 11.0 µM 99% | [13]; at 33.0 µM 99% | [13]; at 100.0 µM 99% | [14]; [17] 82% | [14]; [18] 99% | [14]; at 50.0 µM 99.7% | [15]; at 3.7 µM 84% | [15]; at 11.0 µM 98% | [15]; at 33.0 µM 99% | [15]; at 100.0 µM 99%
inactive: [1]; at 1.2 µM 24% | [2]; at 1.2 µM 1% | [3]; at 1.2 µM -1% | [3]; at 3.7 µM 5% | [3]; at 11.0 µM 12% | [3]; at 33.0 µM 14% | [3]; at 100.0 µM 45% | [4]; at 1.2 µM 15% | [5]; at 1.2 µM 27% | [5]; [17] 52% | [6]; at 1.2 µM 30% | [6]; [17] 35% | [7]; at 1.2 µM 9% | [9]; [17] 23% | [10]; at 1.2 µM 20% | [10]; [17] 48% | [11]; at 1.2 µM 7% | [12]; at 1.2 µM 21% | [13]; at 1.2 µM 26% | [15]; at 1.2 µM 26%

Clc1cc(-c2ccccc2)nc2ccccc12
active: [1]; at 100.0 µM 75% | [2]; at 100.0 µM 71% | [3]; at 33.0 µM 77% | [3]; at 100.0 µM 90% | [4]; at 33.0 µM 80% | [4]; at 100.0 µM 97% | [5]; [18] 90% | [5]; at 50.0 µM 75.3% | [5]; at 100.0 µM 81% | [6]; [17] 77% | [6]; [18] 92% | [6]; at 100.0 µM 86% | [7]; at 100.0 µM 91% | [8]; [18] 88% | [9]; [18] 82% | [10]; [18] 93% | [10]; at 100.0 µM 93%
inactive: [1]; at 1.2 µM 6% | [1]; at 3.7 µM -1% | [1]; at 11.0 µM 0% | [1]; at 33.0 µM 34% | [2]; at 1.2 µM -10% | [2]; at 3.7 µM -15% | [2]; at 11.0 µM -17% | [2]; at 33.0 µM 24% | [3]; at 1.2 µM 7% | [3]; at 3.7 µM 27% | [3]; at 11.0 µM 56% | [4]; at 1.2 µM 13% | [4]; at 3.7 µM 32% | [4]; at 11.0 µM 36% | [5]; at 1.2 µM 6% | [5]; at 3.7 µM 10% | [5]; [17] 68% | [5]; at 11.0 µM 2% | [5]; at 33.0 µM 36% | [6]; at 1.2 µM -18% | [6]; at 3.7 µM -8% | [6]; at 11.0 µM -14% | [6]; at 33.0 µM 33% | [6]; at 50.0 µM 44.4% | [7]; at 1.2 µM 1% | [7]; at 3.7 µM 2% | [7]; at 11.0 µM 1% | [7]; at 33.0 µM 46% | [8]; [17] -23% | [16]; at 1.2 µM 5% | [16]; at 3.7 µM 3% | [16]; at 11.0 µM -8% | [16]; at 33.0 µM 28% | [16]; at 100.0 µM 54% | [9]; [17] 40% | [10]; at 1.2 µM 11% | [10]; at 3.7 µM 23% | [10]; [17] 27% | [10]; at 11.0 µM 34% | [10]; at 33.0 µM 60% | [11]; at 1.2 µM -11% | [11]; at 3.7 µM -3% | [11]; at 11.0 µM 0%
